Laboratory results reported in PubChem BioAssay (NCI).
The panel holds about 79,000 compounds, 15% with a hit somewhere; the sample as a whole holds those more often. Values without a mark were called inactive. Activity calls are given as the source filed them. Cut-off read from the data, not from the text of the source: active = growth inhibition above about 70%; inactive = the rest.

Tests used:
[1] = NCI Yeast Anticancer Drug Screen. Data for the rad50 strain (AID 155);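 note: 0% = growth of vehicle-only cultures of the same strain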; details: S. cerevisiae rad50 strain growth inhibition, stronger effect = higher value
How it was run: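 Compounds were tested on a yeast strain with an engineered DNA damage repair alteration; the reported value is growth inhibition normalised to vehicle treatment.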

[2] = NCI Yeast Anticancer Drug Screen. Data for the mec2-1 strain (AID 157); details: S. cerevisiae mec2-1 strain, stronger effect = higher value
How it was run: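 Using mec2-1 yeast: add compound, measure growth, express inhibition versus vehicle-treated cultures.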

[3] = NCI Yeast Anticancer Drug Screen. Data for the sgs1 mgt1 strain (AID 161);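 note: 0% = growth of cultures given vehicle only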; details: S. cerevisiae sgs1 mgt1 strain, stronger effect = higher value
How it was run: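 Growth of a repair-deficient yeast mutant was monitored after compound treatment and expressed as inhibition relative to vehicle-treated cultures.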

[4] = NCI Yeast Anticancer Drug Screen. Data for the cln2 rad14 strain (AID 165);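 note: 0% = growth equal to vehicle treated cultures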; details: S. cerevisiae cln2 rad14 strain, stronger effect = higher value
How it was run: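 Yeast strain cln2 rad14, bearing defects in cell cycle control and DNA repair, serves as the test system; values reflect growth inhibition compared with vehicle.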

[5] = NCI Yeast Anticancer Drug Screen. Data for the bub3 strain (AID 167); details: S. cerevisiae bub3 mutant strain, stronger effect = higher value
How it was run: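 Growth of a checkpoint-deficient yeast mutant is measured after compound exposure. Values represent inhibition relative to vehicle.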

[6] = NCI Yeast Anticancer Drug Screen. Data for the mlh1 rad18 strain (AID 175); details: S. cerevisiae mlh1 rad18 strain growth inhibition, stronger effect = higher value
How it was run: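 Steps: expose repair-defective yeast to compound; measure growth; express inhibition against vehicle-treated controls.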

[7] = at 5.0 µM (retest, dose inferred, filed as 0.5)
[8] = at 50.0 µM (retest, dose inferred, filed as 5.0)

SMILES | growth inhibition [1, 7] | growth inhibition [1, 8] | growth inhibition ([1]; at 50.0 µM) | growth inhibition [2, 7] | growth inhibition [2, 8] | growth inhibition ([2]; at 50.0 µM) | growth inhibition [3, 7] | growth inhibition [3, 8] | growth inhibition ([3]; at 50.0 µM) | growth inhibition [4, 7] | growth inhibition [4, 8] | growth inhibition ([4]; at 50.0 µM) | growth inhibition [5, 7] | growth inhibition [5, 8] | growth inhibition ([5]; at 50.0 µM) | growth inhibition [6, 7] | growth inhibition [6, 8] | growth inhibition ([6]; at 50.0 µM)
CC(=O)OCC(=O)[C@@]1(O)[C@H](C)C[C@H]2[C@@H]3C=C(C)C4=Cc5c(cnn5-c5ccccc5)C[C@]4(C)[C@@]3(F)[C@@H](O)C[C@@]21C | 0% | 81% (active) | 82.4% (active) | 0% | 36% | 69.5% | 35% | 91% (active) | 83.2% (active) | 19% | 88% (active) | 73.4% (active) | -1% | 79% (active) | 24.1% | 46% | 87% (active) | 87.7% (active)
CC(NNC(=S)N1CC2CCC(CC2)C1)c1cc2ccccc2cn1 (configuration not stated) | 97% (active) | 97% (active) | 96.9% (active) | 97% (active) | 99% (active) | 97.4% (active) | 98% (active) | 99% (active) | 94.5% (active) | 72% (active) | 61% | 92.6% (active) | 98% (active) | 99% (active) | 98.2% (active) | 98% (active) | 99% (active) | 98% (active)
O=C(O/N=C1/CCCC/C1=C\c1ccccc1)c1ccccc1 | 24% | 86% (active) | 76.2% (active) | 17% | 95% (active) | 88.3% (active) | 51% | 94% (active) | 85.8% (active) | 47% | 97% (active) | 87% (active) | 53% | 94% (active) | 81.1% (active) | 19% | 82% (active) | 81.7% (active)
COc1ccc(C(c2cc3c(cc2O)OCO3)N2CCOCC2)cc1OC (configuration not stated) | -2% | 39% | 77.5% (active) | -5% | 59% | 86.5% (active) | -2% | 43% | 96.5% (active) | 0% | 12% | 67.5% | -5% | 41% | 98% (active) | -2% | 35% | 70.7% (active)
NC(=S)N/N=C1/C(=O)c2cccc3cccc1c23 | 10% | 96% (active) | 91.8% (active) | -2% | 78% (active) | 0.1% | 1% | 80% (active) | 66.7% | -9% | 65% | -26.7% | 9% | 65% | 7.65% | 6% | 90% (active) | 70.5% (active)
COC(=O)c1ccc(OC)cc1 | 2% | -1% | 49.9% | 3% | -3% | 3.4% | -1% | -4% | 49.8% | -1% | -7% | 20.7% | 3% | 2% | 69.1% | 3% | -3% | 16.2%
O=C(CNC(=O)C(CSCc1ccccc1)NC(=O)OCc1ccccc1)Oc1c(Cl)c(Cl)c(Cl)c(Cl)c1Cl (configuration not stated) | 10% | 34% | 46.9% | 8% | 30% | 61.9% | 2% | 30% | 68.8% | 3% | 20% | 25.6% | -4% | 13% | 15.9% | 9% | 51% | 66.4%
CC(C)Cc1ncc(CC(C)C)n(O)c1=O | 34% | 97% (active) | 89.2% (active) | 26% | 98% (active) | 87.8% (active) | 41% | 97% (active) | 91% (active) | -6% | 97% (active) | 81.3% (active) | 10% | 99% (active) | 89.5% (active) | 61% | 98% (active) | 89.9% (active)
CCCCCCCCCCCC(=O)N1CCCC1 | -1% | 99% (active) | 99.4% (active) | -10% | 100% (active) | 99.5% (active) | 3% | 40% | 96.8% (active) | -3% | 99% (active) | 99.2% (active) | -3% | 99% (active) | 99.5% (active) | 7% | 99% (active) | 99.5% (active)
